Data reported in ChEMBL document CHEMBL3988442, “University of Dundee, Small-Polar-MMV Screening Library” (2021).
About 13,000 (27%) of roughly 48,000 compounds showed an effect of 50% or more. The list shows a part of the results.

System: Wolbachia pipientis
Assay: Anti-Wolbachia Cell-Based Screen
Format: functional
Set-up: scale not given: in the data most compounds retested in dose-response had high values
Conditions: 5 µM

SMILES | Percent Effect [%]
CCc1nc2c(c(N(C)Cc3nncn3CCOC)n1)CCNCC2 | 0.734
N#Cc1ccc(CNC(=O)NCCC(=O)NC2CCCC2)c(F)c1 | 1.823
O=C1CCC2(CCCN(c3ncnc4[nH]cnc34)C2)CN1CCCO (stereo unspecified) | -3.767
CC(OCC(F)(F)F)C(=O)N1CCN(S(C)(=O)=O)CC1 (stereo unspecified) | -14.66
COc1ccccc1NC(=O)C1(c2ccccc2)CCOCC1 | 98.14
O=C1N[C@@H]2CCN(C(=O)C3CCC3)[C@@H]2C(=O)N1c1ccc(F)cc1 | 10.21
O=C(O)C(F)(F)F.O=C(c1ccoc1)N1CCO[C@]2(CCC[C@H]2COCc2cccnc2)C1 | 1.703
COc1ccc(OC)c2c(C)cc(N(C)Cc3cc(C)on3)nc12 | -2.431
Cc1nccn1CC1CCCN1S(=O)(=O)Cc1ccccc1 (stereo unspecified) | -11.24
CS(=O)(=O)CCCNC1(c2ccc(Br)cc2)CCC1 | 1.327
O=C(c1cc[nH]n1)N1CCc2ccc(S(=O)(=O)N3CCOCC3)cc2C1 | 111.1
CSCCC(=O)N1CCN(CC(O)C(C)(C)C)CC1 (stereo unspecified) | -10.5
CC(C)CC(CO)NS(=O)(=O)Cc1ccon1 (stereo unspecified) | 92.95
Cc1nc(C2CCCN(C(=O)c3cc(Cl)c[nH]3)C2)no1 (stereo unspecified) | 0.9971
Cc1cccc(C(=O)N2CCC(Cc3cnc4[nH]ccc4c3)CC2)n1 | -6.998
O=C(C1=CCCC1)N1CCC[C@]2(C[C@@H](OCc3ccccn3)CO2)C1.O=C(O)C(F)(F)F | 5.284
CC(CCc1ccccc1)NC(=O)CNCCCN1CCOCC1.O=C(O)C(=O)O (stereo unspecified) | 7.217
CC(C)NC(=O)N1CCCC2(CCCCN2)C1 (stereo unspecified) | -45.21

SMILES | Percent Effect [%]
CCCN1CCN(C(=O)c2ccc(Cn3cc(Br)cn3)cc2)CC1 | -5.49
CCn1ccnc1C1CCN(Cc2cccc(C)n2)CC1 | -3.832
CCNC(c1cccnc1)c1ccc(F)c(F)c1 (stereo unspecified) | -4.502
Cc1nc(CN2C[C@@H]3CN(c4ncccn4)C[C@@H]3C2=O)cs1.O=C(O)C(F)(F)F | 2.706
Cc1noc(C)c1CN1C[C@H](C)[C@]2(CCN(Cc3cccnc3)C2=O)C1.O=C(O)C(F)(F)F.O=C(O)C(F)(F)F | 119.9
CCc1nc(Cn2c(=O)n(CC)c3ccccc32)no1 | -6.157
CC(C)CNc1c(NCc2ccco2)c(=O)c1=O | 131.9
Cc1cccc(-c2nc(CNC3CCc4ncnn4C3)no2)c1 (stereo unspecified) | 121.2
O=C(c1ccc[nH]1)N1C[C@H]2CC[C@@H]1CN(c1ncccn1)C2 | -10.43
CC(C)NC(=O)NCCCc1cc(N)n(-c2ccccc2)n1 | -14.76
CCn1ncc(CN2CCC(O)(Cn3ccc4ncccc43)CC2)c1C | 101.2
CCN1CCCCC1C(=O)N1CCC(OCCOC)CC1 (stereo unspecified) | 73.16
CCCc1cc(C(=O)NCCC2=CCCCC2)[nH]n1 | -0.1472
Cc1cccc(NC2CCN(C(=O)Nc3cn[nH]c3)CC2)n1 | 110.2
COc1cc(-c2nc3c([nH]2)CCCNC3=O)cc(OC)c1OC | 91
O=C(c1ccon1)N1CCc2ncnc(NCc3ccccn3)c2CC1 | -13.25
COCC(=O)N(C)Cc1nc(N2CCCC2)ncc1-c1ccncc1.Cl | 87.58
O=C(NCCN1CCOCC1)C(OC1CCCC1)c1ccccc1 (stereo unspecified) | 1.172
